Screening data deposited in PubChem by The Scripps Research Institute Molecular Screening Center.
TR-FRET SRC-2 ct = TR-FRET artefact, counter-screen to PPARgamma/SRC-2 agonist assay. stronger effect = higher value. actives 0.4% (n = 200,000). TR-FRET ratio at 8 µM
PPARg SRC-1 ag = agonists of human PPARgamma SRC-1 coactivator recruitment. P37231. PPARgamma-SRC-1 coactivator recruitment biochemical assay. activation, % at 8 µM. actives 0.41% (n = 200,000); in the data active = activation above about 19%
Target sequence (P37231 whole entry, looked up): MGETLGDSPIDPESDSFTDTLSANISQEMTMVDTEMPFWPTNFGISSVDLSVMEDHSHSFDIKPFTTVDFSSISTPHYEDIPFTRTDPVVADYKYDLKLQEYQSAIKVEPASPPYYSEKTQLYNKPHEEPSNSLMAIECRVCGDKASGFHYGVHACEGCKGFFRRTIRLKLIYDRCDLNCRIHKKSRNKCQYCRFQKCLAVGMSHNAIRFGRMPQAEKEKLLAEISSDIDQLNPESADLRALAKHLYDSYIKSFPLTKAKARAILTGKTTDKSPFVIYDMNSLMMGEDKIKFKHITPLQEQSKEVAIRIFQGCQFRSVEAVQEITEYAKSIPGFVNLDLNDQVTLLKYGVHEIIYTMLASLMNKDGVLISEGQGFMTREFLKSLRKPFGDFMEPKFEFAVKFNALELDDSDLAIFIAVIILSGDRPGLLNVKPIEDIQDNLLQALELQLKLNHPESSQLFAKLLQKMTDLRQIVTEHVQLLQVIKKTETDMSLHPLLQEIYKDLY
SRC1 TRFRET art = TR-FRET artefact, counter-screen to PPARgamma/SRC-1 agonist assay; TR-FRET detection artefact counter-screen, emission ratio; stronger effect = higher value; TR-FRET ratio at 8 µM; actives 0.34% (n = 99,000); AID 1051; in the data active = TR-FRET ratio above about 2300
PPARg SRC3 recr = agonists of human PPARgamma SRC-3 coactivator recruitment | P37231 | biochemical PPARgamma/SRC-3 coactivator recruitment assay | activation, % at 8 µM | actives 0.26% (n = 200,000) | AID 731; in the data active = activation above about 23%
PPARg SRC-2 ag = agonists of SRC-2 recruitment by human PPARgamma; P37231; PPARgamma LBD-SRC-2 recruitment, biochemical; activation, % at 8 µM; actives 0.34% (n = 200,000); AID 1032; in the data active = activation above about 22%
SRC3 TRFRET art = counter-screen for PPARgamma SRC-3 recruitment agonists: TR-FRET artefact | TR-FRET ratio at 8 µM | actives 0.39% (n = 99,000) | AID 1048 | PPARgamma/SRC-3 format; stronger effect = higher value
A number is an active result; 0 = inactive; - = no result given. Most compounds without a hit are left out; they make up all but 0.9% or so of the library. Rule as the data show it, unless noted: active = TR-FRET ratio above about 2000; inactive = the rest.

SMILES	TR-FRET SRC-2 ct	PPARg SRC-1 ag	SRC1 TRFRET art	PPARg SRC3 recr	PPARg SRC-2 ag	SRC3 TRFRET art
Cc1ccc2nc(N3C(=O)C(O)=C(C(=O)c4ccco4)C3c3cccs3)sc2c1 (stereo not drawn)	2260	38	-	64	47	-
COc1cccc(-c2cc3nc(-c4ccccc4)cc(N4CCC5(CC4)OCCO5)n3n2)c1	2317	0	-	0	0	-
O=C(Nc1ccc2oc(-c3ccccc3)nc2c1)c1ccccc1F	0	0	-	0	0	-
O=C(NCc1ccco1)c1cc(-c2cccnc2)nc2ccccc12	0	0	2325	0	0	0
COc1cccc(NC(=O)c2ncc(Cl)c(Cl)c2Cl)c1	0	0	0	0	0	0
CC(NC(=O)CNC(=O)C(Cc1ccccc1)NC(=O)OCc1ccccc1)C(N)=O (stereo not drawn)	0	0	0	0	0	0
Cc1cc(C)c2cc(C#N)c(N3CCCN(S(=O)(=O)c4ccccc4)CC3)nc2c1	0	0	-	0	0	-
Cc1cc(C)nc(/N=c2/ssnc2Cl)c1	0	0	-	28	0	-
CCCCNC(=O)CSc1nc2ccccc2c(=O)n1Cc1ccc2c(c1)OCO2	5232	0	-	0	190.0	-
Cc1ccc2c(c1)Oc1ccccc1C=C2C(=O)O	0	0	0	0	0	0
O=C(O)CSc1nc(-c2ccccc2)nc2c1oc1ccccc12	0	0	-	0	0	-
COC(=O)c1[nH]c2cc(OC)c(OC)cc2c1NC(=O)Oc1ccccc1	0	0	-	28	0	-
COc1ccc(C2CC(c3ccccc3)=NN2C(=O)COC(=O)c2cc(S(=O)(=O)N3CCOCC3)ccc2F)cc1 (stereo not drawn)	2124	0	0	0	0	2106
COc1ccc(NS(=O)(=O)c2cc(NC(=O)c3ccco3)ccc2N2CCCCC2)cc1	0	0	0	0	0	0
O=c1c2cnn(-c3ccccc3)c2nc(-c2cccs2)n1-c1cccc(Cl)c1	0	0	0	0	0	2389
N#Cc1c(N)sc(=S)c2c1CCCC2	2023	0	-	0	0	-
CC(=O)c1cc(NC(=O)c2cccc(C(F)(F)F)c2)c(=O)oc1/C=C/N(C)C	0	0	-	0	0	-
CCOC(=O)CSc1c(-c2ccc(Cl)cc2)[nH]c2ccccc12	0	0	0	0	0	2441
CC(=O)c1c(C)[nH]c(C(=O)CSc2nnc(-c3ccco3)o2)c1C	0	0	0	0	0	0
CC(C)C(OC(=O)/C=C/c1ccc2c(c1)OCO2)C(=O)NC(N)=O (stereo not drawn)	0	0	0	0	0	0
CCc1ccc(N/C(N)=N/c2nc(CSc3ccccn3)cc(=O)[nH]2)cc1	0	0	0	0	0	2114
CCOC(=O)C1(Cc2ccccc2)CCCN(C2CCCC2)C1 (stereo not drawn)	0	0	0	0	0	0
Cc1nc2ccc(NC(=O)c3ccc(Cl)c(S(=O)(=O)N(C)c4ccccc4)c3)cc2s1	0	0	0	0	0	2532
Cn1ncc([N+](=O)[O-])c1C(=O)N/N=C/c1ccc(F)cc1	0	21	0	0	0	0
CCCCOc1ccc(NC2=NC3(CCCC3)N=C(N)N2)cc1	2220	0	-	0	40.7	-
SMILES	TR-FRET SRC-2 ct	PPARg SRC-1 ag	SRC1 TRFRET art	PPARg SRC3 recr	PPARg SRC-2 ag	SRC3 TRFRET art
O=c1oc2cc(OCc3ccc(F)cc3F)ccc2cc1-c1ccc2ccccc2n1	0	0	0	0	0	0
CC(O)CNc1nc2ccccc2n1CC(=O)N1CCN(Cc2ccccc2)CC1 (stereo not drawn)	0	0	0	0	0	0
CSc1nsc(/C=C/Nc2ccc(C(=O)O)cc2)c1C#N	2141	0	2461	0	0	2133
COc1cc(-c2nc3ccccn3c2/N=C/c2ccc(F)cc2)ccc1O	0	0	0	0	0	0
Cn1c(SCC(=O)c2ccc3c(c2)Cc2ccccc2-3)nnc1-c1cccc(N)c1	0	0	0	0	0	0
CSc1ncccc1C(=O)OCC(=O)c1ccc(Br)s1	0	0	2355	0	0	3227
COC(=O)c1ccccc1NC(=S)N(Cc1ccc2c(c1)OCO2)Cc1cc2ccc(OC)cc2[nH]c1=O	0	0	0	0	0	2123
O=C(CSc1nnc2c(n1)[nH]c1ccc(S(=O)(=O)N3CCOCC3)cc12)Nc1ccccc1Cl	0	0	0	0	0	2209
CSc1nc(SCC(=O)NCc2ccco2)c2c3c(sc2n1)COC(C)(C)C3	0	0	0	0	0	0
Cc1cc(C(=O)COC(=O)CNS(=O)(=O)c2ccc3ccccc3c2)c(C)n1-c1ccccc1	0	0	0	0	0	0
Cn1cc(CNCCN2CCCCC2=O)c(-c2cccc(Cl)c2)n1	0	0	0	0	0	0
CC(C)Cn1c(N)c(C(=O)COC(=O)c2ccc([N+](=O)[O-])o2)c(=O)n(C)c1=O	1982	0	0	0	0	0
O=S(=O)(c1ccccc1)N1CCN(c2nc(-c3cccs3)nc3ccccc23)CC1	0	0	0	0	0	0
O=C(NC1CCCCC1)C(=S)NC1CCCCC1	0	0	0	0	0	0
Cc1c(C(=O)Nc2ccc(-n3cnnn3)cc2)oc2ccccc12	1999	0	-	0	0	-
CCOC(=O)c1c(C)[nH]c(C2=NNC(=NC3CC3)SC2)c1C	0	0	0	0	0	0
CCCCn1c(SCC(=O)Nc2nnc(C)s2)nnc1-c1ccncc1	0	0	0	0	0	0
CCCCNC(=O)CSc1nc2ccccc2n1S(=O)(=O)c1ccc(Br)cc1	1974	0	0	0	0	0
COc1ccc(/C=C2\N=C(SC)NC2=O)cc1	0	0	-	0	22.3	-
N#Cc1c(SCC(N)=O)nc2c(c1-c1ccc(OCc3ccccc3)cc1)CCCC2	0	63	-	71	0	-
O=C(Nc1nc(-c2ccco2)c(-c2ccco2)s1)C1CCC1	0	0	2403	0	0	0
CSc1nc(SCC(=O)NC(c2ccccc2)c2ccccc2)c2c3c(sc2n1)CN(C)CC3	2069	0	-	0	0	-
CCOCC(=O)Nc1ccc([N+](=O)[O-])cc1C	0	0	0	0	0	0
O=C(CSc1nnc(Cc2csc(Nc3cccc(Cl)c3)n2)o1)N1CCc2ccccc21	2013	0	-	0	0	-
O=C(Nc1cccc2ccccc12)c1cn(-c2ccccc2)nc1-c1cccs1	2231	0	-	0	0	-
SMILES	TR-FRET SRC-2 ct	PPARg SRC-1 ag	SRC1 TRFRET art	PPARg SRC3 recr	PPARg SRC-2 ag	SRC3 TRFRET art
CN(C)c1ccc(CN(C(=O)COc2ccc(Br)cc2)C2CCS(=O)(=O)C2)cc1 (stereo not drawn)	0	0	-	0	0	-
Cc1ccc[n+](C2C(c3ccc([N+](=O)[O-])cc3)C(C#N)=C([S-])NC2(O)C2CC2)c1 (stereo not drawn)	0	0	0	0	0	0
CN(C)S(=O)(=O)c1ccc(N2CCCC2)c(C(=O)Nc2nc3c(ccc4ccccc43)s2)c1	2069	0	0	0	0	2179
CCOC(=O)c1c(NC(=O)Cc2cccs2)sc(C(=O)NC2CCCCC2)c1C	0	0	-	0	0	-
Cc1ccc(C(=O)Nc2ccc(N3CCCC3)cc2)cc1	0	22	0	0	0	0
COc1ccnc(-n2cccc2C#N)c1C#N	0	0	0	0	0	0
CNC(=S)N1N=C(c2ccc(C)cc2)CC1c1cc(OC)ccc1OC (stereo not drawn)	0	0	2589	0	0	2547
